Assay results published in PubChem BioAssay AID652068 (The Scripps Research Institute Molecular Screening Center, 2013).
Screen size: about 4,300 compounds; about 4,000 (93%) were called active. So high a share suggests a set chosen from earlier hits. A selection follows. Unmarked numbers belong to inactive results.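 How the source made its calls: active means inhibition above its plate's cutoff, the mean test-well inhibition plus 3 SD (cut at about 4.8% in these data); inactive means the rest.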

Assay: DNA CAG/GTC dye complex inhibitors – biochemical, fluorescence, TO-PRO-1 dye, d(CAG) DNA oligo, counter-screen for rCAG RNA repeat binder project (AID 652068);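 further: 0% = DNA dye mix with DMSO and 100% = 100 µM mitoxantrone; hits displace the dye from DNA and so lower well fluorescence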
Details: d(CAG) DNA oligo TO-PRO-1 dye displacement, at 3 µM, hits give high values

Structure (SMILES)	inhibition
O=C(O)c1[nH]c2ccccc2c1C(c1cccc(O)c1)c1c(C(=O)O)[nH]c2ccccc12	12.6% (active)
CCOc1ccc(-n2c(SCC(=O)Nc3cc(C(=O)O)ccc3Cl)nc3ccccc3c2=O)cc1	19.2% (active)
Cc1ccc(Nc2nc(-c3ccc(O)cc3O)cs2)nc1	13% (active)
Cc1sc2nc(SCC(=O)c3ccc(O)c(O)c3)n(Cc3ccco3)c(=O)c2c1C	31.4% (active)
O=C(O)c1cccc(NC(=O)c2cc(-c3cccc(Cl)c3)nc3ccccc23)c1	14.3% (active)
COc1cc2ccccc2cc1C(=O)Nc1ccc(S(=O)(=O)Nc2cc(C)on2)cc1	23.6% (active)
CCc1nnc(NS(=O)(=O)c2ccc(NC(=O)c3cccc(OC(F)(F)C(F)F)c3)cc2)s1	22.8% (active)
Cc1ccc(NC(=S)NNC(=O)CSc2nnc(SCc3ccccc3Cl)s2)cc1	18.8% (active)
Cc1cc(NS(=O)(=O)c2ccc(NC(=O)CSc3nnc(-c4ccc(C(C)(C)C)cc4)n3Cc3ccco3)cc2)nc(C)n1	4.42% (active)
CCOc1ccc(C(=O)Nc2ccc(S(=O)(=O)Nc3cc(C)on3)cc2)cc1	6.38% (active)
COc1ccc(/C=C/C(=O)c2ccc(NS(=O)(=O)c3ccc(C)cc3)cc2)cc1O	18.4% (active)
COc1ccc(COC(=O)NC(C(=O)O)c2ccccc2)cc1 (configuration not stated)	1.1%
Cc1cc2nc(-c3ccco3)c(Cc3cccc(F)c3)n2c(C)c1Br	11.8% (active)
CC(C)=CCCC1(C)C=Cc2c(ccc3c2[nH]c2cc(O)c(C)cc23)O1 (configuration not stated)	15.3% (active)
COc1ccc(NS(=O)(=O)c2cc(NC(=O)CC(=O)c3ccc([N+](=O)[O-])cc3)ccc2C)cc1	19% (active)
O=C(Nc1cccc(F)c1)c1cc(-c2ccco2)nc2ccccc12	3.28%
O=C(N[C@@H](Cc1c[nH]c2ccccc12)C(=O)O)OCC1c2ccccc2-c2ccccc21	23.8% (active)
Cc1cccc(C)c1NC(=O)C(c1ccc(C(F)(F)F)cc1)n1c(=O)c(-c2ccco2)nc2ccccc21 (configuration not stated)	7.75% (active)
COc1ccc(Cc2nnc(SCC(=O)Nc3ccc(C)c(Cl)c3)[nH]c2=O)cc1	24.4% (active)
C[C@H]([C@@H](O)[C@@H](O)[C@@H](C)C(C)(C)C)[C@H]1CC[C@H]2C3CC[C@H]4C[C@H](OS(=O)(=O)O)[C@@H](OS(=O)(=O)O)C[C@]4(C)[C@H]3CC[C@]12C (some centres not stated)	61.2% (active)
O=C(O)c1ccc2c(c1)C(=O)N(c1ccc(/C=C/C(=O)c3ccccc3)cc1)C2=O	23.6% (active)

Structure (SMILES)	inhibition
Cc1cc(C)cc(Oc2c(C(F)(F)F)oc3cc(OCC(=O)O)ccc3c2=O)c1	4.02%
Cc1oc2cc([N+](=O)[O-])c(O)c([N+](=O)[O-])c2c1C(=O)c1ccc(Br)cc1	15.8% (active)
NS(=O)(=O)c1ccc(NC2=CC(c3ccc(F)cc3)N(c3ccc(S(N)(=O)=O)cc3)C2=O)cc1 (configuration not stated)	15% (active)
O=C(c1cccnc1)N(c1cc2sc(=O)oc2c2ccccc12)S(=O)(=O)c1ccccc1	20.1% (active)
COc1cc(OC)c(S(=O)(=O)Nc2ccccc2C(=O)O)cc1S(=O)(=O)Nc1ccccc1C(=O)O	6.92% (active)
CCN(CC)C(=O)CSC(Nc1cccc(F)c1)=C(C#N)C#N	13.2% (active)
CC1(C(=O)NS(=O)(=O)c2ccc(C#N)cc2)CCN1C(=O)c1ccc(C2CCCCC2)cc1 (configuration not stated)	14.9% (active)
COCCNC(=O)Nc1ccc2nc(-c3ccco3)c(-c3ccco3)nc2c1	28.6% (active)
Cc1sc(NC(=O)c2ccc3ncsc3c2)c(C(N)=O)c1C	7.12% (active)
Cc1ccc(S(=O)(=O)N2[C@@H](c3cccc4ccccc34)C(C(=O)O)=C[C@H]2C(C)(C)C)cc1	15.6% (active)
Cc1ccc(-n2c(SCC(=O)Nc3ccc(S(=O)(=O)Nc4nccs4)cc3)nnc2-c2ccncc2)cc1	35.9% (active)
O=c1cc(CN2CCN(S(=O)(=O)/C=C/c3ccccc3)CC2)c2ccc(O)cc2o1	13.1% (active)
O=C(Nc1ccccc1)Nc1nc2ccccc2s1	14.7% (active)
O=C(COC(=O)c1ccc(NS(=O)(=O)c2cccs2)cc1O)Nc1ccc(F)cc1	5.07% (active)
Cc1ccc(NC(=O)CSc2sc3c(O)cc(=O)[nH]c3c2C#N)cc1C	11.8% (active)
CCc1ccc(N2CC(C(=O)Nc3ccc(S(=O)(=O)Nc4nccs4)cc3)CC2=O)cc1 (configuration not stated)	16.7% (active)
O=C(O)CCn1cc(/C=C/C(=O)c2ccc(Cl)cc2)c(-c2cccc(Br)c2)n1	53.6% (active)
Cc1ccc(SC(CC(=O)c2ccc(C(C)(C)C)cc2)C(=O)O)cc1 (configuration not stated)	12.6% (active)
COc1ccc(OCC(=O)Nc2nnc(-c3ccco3)s2)cc1	8.39% (active)
CC(Oc1ccc2c(-c3ccccc3)cc(=O)oc2c1)C(=O)NC(Cc1c[nH]c2ccccc12)C(=O)O (configuration not stated)	16.9% (active)
COc1ccc(S(=O)(=O)NCCc2c[nH]c3ccccc23)cc1OC	0.56%

Structure (SMILES)	inhibition
CC1(C(=O)NS(=O)(=O)c2ccc3ccccc3c2)CCN1C(=O)C1(c2ccc(Cl)cc2)CCC1 (configuration not stated)	31.7% (active)
Cc1cc(/C=N/Nc2ccc([N+](=O)[O-])cn2)c(C)n1-c1cccc(C(=O)O)c1	10.4% (active)
CCCCC[C@@H]1C=C(C(=O)O)[C@H](c2ccc(C#N)cc2)N1S(=O)(=O)c1ccc(C)cc1	20.6% (active)
CO/N=C(\C(=O)N[C@@H]1C(=O)N2C(C(=O)O)=C(COC(C)=O)CS[C@H]12)c1csc(N)n1 (stereo in doubt)	17.5% (active)
Cc1cc(F)ccc1S(=O)(=O)Nc1ncnc2scc(-c3ccc(F)cc3)c12	34.7% (active)
O=C(Nc1cccc(Cl)c1)Nc1ccccc1NS(=O)(=O)c1cccs1	9.83% (active)
Cc1ccc(NC(=O)CSc2nc(CSc3ccc(C)cc3)cc(=O)[nH]2)cc1	16.7% (active)
CC(C)c1ccc(CC(=O)N2CCC2(C)C(=O)NS(=O)(=O)c2ccc(C(C)(C)C)cc2)cc1 (configuration not stated)	25.3% (active)
Cc1ccc(S(=O)(=O)Nc2nc3ccccc3s2)cc1[N+](=O)[O-]	6.62% (active)
COc1ccc(C(=O)Nc2cccc(/C=C(/CCC(=O)O)c3nc4ccccc4s3)c2)cc1	33.5% (active)
O=C(NC(=S)Nc1ccccc1C(=O)O)c1ccc(-c2ccc(Br)cc2)o1	40.4% (active)
Cc1ccc(Sc2cc(C(=O)c3ccccc3C(=O)O)ccc2[N+](=O)[O-])cc1	29.8% (active)
C=CCNc1nc(N)c(C(=C(C#N)C#N)c2ccccc2)s1	9.76% (active)
O=C(O)c1ccc(NC(=O)c2cn(-c3ccccc3)nc2-c2ccc(Cl)cc2)cc1	23.2% (active)
CC1(C(=O)NS(=O)(=O)Cc2cccc(Cl)c2)CCN1C(=O)Cc1ccc(Cl)cc1Cl (configuration not stated)	36.2% (active)
Cc1ccccc1-n1c(SCC(=O)Nc2cccc3ccccc23)nc(O)cc1=O	7.03% (active)
Cc1ccc(NC(=O)CC2S/C(=N/N=C3\CCCc4ccccc43)NC2=O)cc1 (configuration not stated)	17.1% (active)
Cc1ccc(S(=O)(=O)N2[C@@H](c3ccccc3F)C(C(=O)O)=CC[C@H]2c2ccc(Cl)cc2)cc1	29.3% (active)
COc1cc(/C=C2/C(=O)NN(c3cccc(Cl)c3)C2=O)cc(Br)c1O	9.22% (active)
O=C(NNc1c2ccccc2nc2ccccc12)c1cc2ccccc2cc1O	27.7% (active)
COc1ccccc1C1C(C#N)=C(N)Oc2c1c(-c1ccccc1)nn2-c1ccccc1 (configuration not stated)	12% (active)

Structure (SMILES)	inhibition
COc1cc(NC(=O)c2ccccc2NS(=O)(=O)c2ccc(Cl)s2)cc(OC)c1	46.6% (active)
O=C(O)c1ccc(NN=CC2=C(N3CCOCC3)/C(=C/c3ccccc3)CC2)cc1	30.8% (active)
Cn1c2ccccc2c2cc(/C=C(\NC(=O)c3ccccc3)C(=O)NCC(=O)O)ccc21	12.6% (active)
O=C(COc1ccccc1Cl)Nc1ccc(C(=O)c2ccc(C(=O)O)cc2)cc1	3.95%
NC(=O)c1c(Nc2nc3c(F)cccc3s2)sc2c1CCCC2	14.3% (active)
COc1cc(C2CC(=O)N3CN(Cc4ccccc4)CSC3=C2C#N)ccc1OCc1ccccc1 (configuration not stated)	12.4% (active)
NS(=O)(=O)c1ccc(N=Nc2c(O)[nH]c3ccc(Br)cc23)cc1	9.96% (active)
O=S(=O)(Nc1ccc(O)c2ccccc12)c1ccc(OC(F)(F)F)cc1	23.5% (active)
CC(=O)Nc1ccc(C(=O)Nc2nc(-c3cc(C)n(Cc4ccccc4)c3C)cs2)cc1	14.6% (active)
COc1ccc(C(=O)/C=C/c2ccc(-c3ccccc3)cc2)cc1CSCC(=O)O	50.7% (active)
CCCOc1ccc(Cn2c(O)cc(=O)[nH]c2=O)cc1	6.06% (active)
O=C(Nc1nncs1)c1ccccc1NS(=O)(=O)c1cccs1	6.44% (active)
Cc1c(C)c2c(OCC(=O)N[C@@H](C(=O)O)c3ccccc3)cc3c(c2oc1=O)CCC(C)(C)O3	12.5% (active)
O=C(N/N=C/c1cc(Cl)cc([N+](=O)[O-])c1O)C(O)(c1ccccc1)c1ccccc1	17.8% (active)
O=C(O)c1ccccc1/C=N/Nc1ccc(S(=O)(=O)Nc2ccc(Cl)cc2)cc1[N+](=O)[O-]	27.1% (active)
CCOc1cc(/C=C(\C#N)c2nc(-c3cccs3)c(NC(C)=O)s2)ccc1O	16.7% (active)
CCn1c(SCC(=O)Nc2ccc(S(=O)(=O)Nc3onc(C)c3C)cc2)nnc1-c1ccccc1	6.29% (active)
CC1(C(=O)NS(=O)(=O)c2ccccc2)CCN1C(=O)Cc1ccc(-c2ccccc2)cc1 (configuration not stated)	7.2% (active)
CC(C)c1ccc(Nc2nnc(SCC(=O)c3nnc(-c4ccccc4)o3)s2)cc1	27.2% (active)
